PubChem BioAssay (Tox21)
Records with an inconclusive call do not appear. Calls of active or inactive are those of the source. Unless noted, calls come from the whole dose curve; as a rule, active = well fitted curve in the direction sought with a large enough effect in the repeat runs; inconclusive = weak or mixed curves; inactive = no such curve, though single readings can be large; an effect the other way counts as inactive or inconclusive.

How the values were obtained:
[1] = qHTS assay for small molecule agonists of the p53 signaling pathway (AID 651631; calls by dose curve; note: nearly all actives have a fitted effect of over 15% in size)
How it was run: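 Quantitative high-throughput format: 4,000 p53RE-bla HCT-116 cells/well, 5 h pre-incubation, 16 h compound exposure at 37 °C, 2 h room-temperature substrate step, fluorescence intensity measured.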

[2] = qHTS assay for small molecules that induce genotoxicity in human embryonic kidney cells expressing luciferase-tagged ATAD5 (AID 651632); note: nearly all actives have a fitted effect of over 15% in size
How it was run: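 A rise in luciferase signal from ATAD5-tagged HEK293T cells marks genetic stress. Cells were exposed to compounds for 16 hr at 37C, 5% CO2, then luciferase was quantified after a 30 min room-temperature incubation with Amplite.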

[3] = qHTS assay for small molecule agonists of the p53 signaling pathway - cell viability (AID 651633; calls by dose curve;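 note: p53RE-bla HCT reporter cells with a stable beta-lactamase p53 reporter; series mostly up to about 83 µM; nearly all actives have a fitted effect of over 30% in size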)
How it was run: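 Viability counter-read: CellTiter-Glo luminescence (30 min, room temperature) in the same p53RE-bla plates. These plates had been exposed to compounds for 16 h at 37 C.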

[4] = qHTS assay for small molecules that induce genotoxicity in human embryonic kidney cells expressing luciferase-tagged ATAD5 - cell viability (AID 651634; calls by dose curve; note: nearly all actives have a fitted effect of over 25% in size)
How it was run: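 Cytotoxicity counter-readout: after 15.5 hr compound treatment at 37C, live-cell protease activity in ATAD5-luciferase HEK293T cells measured by CellTiter-Fluor fluorescence, 30 min development at 37C.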

[5] = qHTS assay for small molecule disruptors of the mitochondrial membrane potential - cell viability (AID 720634; calls by dose curve;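 note: human HepG2 liver cancer cells; series mostly up to about 83 µM; nearly all actives have a fitted effect of over 20% in size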)
How it was run: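 Cytotoxicity was quantified from ATP content by CellTiter-Glo luminescence in the same wells as the MMP dye read-out. HepG2 (2,000 cells/well) were plated overnight and exposed to compounds for 1 hr at 37 C.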

[6] = qHTS assay for small molecule disruptors of the mitochondrial membrane potential (AID 720635); note: potency is the fitted concentration of half-maximal effect
How it was run: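 Mitochondrial membrane potential tracked with Mito-MPS dye, red aggregates (ex 540/em 590 nm) against green monomers (ex 490/em 535 nm). Compound treatment 1 hr at 37C, dye 30 min in HepG2.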

[7] = qHTS assay to test for compound auto fluorescence at 590 nm (red) in HepG2 cells (AID 720674)
How it was run: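 1 hr compound incubation on HepG2 cells, 37 C, 5% CO2; plate read ex 540 nm / em 590 nm; intensities reported as Rose Bengal sodium equivalents.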

[8] = qHTS assay to test for compound auto fluorescence at 535 nm (green) in HepG2 cells (AID 720675)
[9] = qHTS assay to test for compound auto fluorescence at 460 nm (blue) in HEK293 cells (AID 720678)
How it was run: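 Blue-channel (Ex/Em 405/460 nm) intensity measured in HEK293 cultures after overnight compound exposure at 37C; signal expressed relative to triamterene. Cells plated 2,000 per well in 10% dialyzed FBS medium and allowed 4-5 hr to attach.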

[10] = qHTS assay to test for compound auto fluorescence at 590 nm (red) in HEK293 cells (AID 720679)
How it was run: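 Red-channel autofluorescence (Ex/Em 540/590 nm; Rose Bengal sodium reference) was measured after overnight 37C, 5% CO2 exposure of attached HEK293 cells, 2,000 per well in medium with 10% dialyzed FBS.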

[11] = qHTS assay to test for compound auto fluorescence at 535 nm (green) in HEK293 cells (AID 720680)
[12] = qHTS assay to test for compound auto fluorescence at 460 nm (blue) in HEK293 cell free culture (AID 720681)
How it was run: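 Blue fluorescence (Ex 405/Em 460 nm, triamterene-equivalent) was read immediately after pin transfer of compound or DMSO into medium (DMEM, 10% FBS) without cells.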

[13] = qHTS assay to test for compound auto fluorescence at 535 nm (green) in HEK293 cell free culture (AID 720682)
How it was run: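 Measurement is a direct plate read of green fluorescence (485 nm in, 535 nm out) after compound addition to serum-supplemented DMEM lacking cells, with fluorescein used to express intensities.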

[14] = qHTS assay to test for compound auto fluorescence at 590 nm (red) in HEK293 cell free culture (AID 720683)
How it was run: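 Red-channel autofluorescence of compounds in culture medium (DMEM, 10% FBS), no cells, measured at 540/590 nm. Rose Bengal sodium is the reference fluorophore for equivalence.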

[15] = qHTS assay to test for compound auto fluorescence at 590 nm (red) in HepG2 cell free culture (AID 720684)
How it was run: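 No cells present: MEM + 10% FBS only. Compound pinned in, red label read (540/590 nm). Activity = fluorescence equivalent to Rose Bengal sodium.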

[16] = qHTS assay to test for compound auto fluorescence at 460 nm (blue) in HepG2 cell free culture (AID 720685)
How it was run: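 Cell-free plates of MEM plus 10% FBS received 23 nL compound or DMSO vehicle; blue-channel (405/460 nm) intensity scored against triamterene as reference fluorophore.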

[17] = qHTS assay to test for compound auto fluorescence at 535 nm (green) in HepG2 cell free culture (AID 720686)
[18] = qHTS assay to test for compound auto fluorescence at 460 nm (blue) in HepG2 cells (AID 720687)
How it was run: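 Blue-channel autofluorescence (Ex/Em 405/460 nm, triamterene-equivalent) was measured after 1 hr compound exposure at 37 C, 5% CO2. Cells were HepG2, plated overnight at 37 C in MEM plus 10% FBS.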

[19] = target: Glucocorticoid receptor (Homo sapiens) (UniProt P04150); test: qHTS assay to identify small molecule agonists of the glucocorticoid receptor (GR) signaling pathway (AID 720691; active = well fitted activation curve with a large enough effect in the signal ratio in the repeat runs, not every such curve was filed as active; the % refers to the signal ratio)
Sequence of Glucocorticoid receptor (Homo sapiens) (P04150 whole entry, looked up): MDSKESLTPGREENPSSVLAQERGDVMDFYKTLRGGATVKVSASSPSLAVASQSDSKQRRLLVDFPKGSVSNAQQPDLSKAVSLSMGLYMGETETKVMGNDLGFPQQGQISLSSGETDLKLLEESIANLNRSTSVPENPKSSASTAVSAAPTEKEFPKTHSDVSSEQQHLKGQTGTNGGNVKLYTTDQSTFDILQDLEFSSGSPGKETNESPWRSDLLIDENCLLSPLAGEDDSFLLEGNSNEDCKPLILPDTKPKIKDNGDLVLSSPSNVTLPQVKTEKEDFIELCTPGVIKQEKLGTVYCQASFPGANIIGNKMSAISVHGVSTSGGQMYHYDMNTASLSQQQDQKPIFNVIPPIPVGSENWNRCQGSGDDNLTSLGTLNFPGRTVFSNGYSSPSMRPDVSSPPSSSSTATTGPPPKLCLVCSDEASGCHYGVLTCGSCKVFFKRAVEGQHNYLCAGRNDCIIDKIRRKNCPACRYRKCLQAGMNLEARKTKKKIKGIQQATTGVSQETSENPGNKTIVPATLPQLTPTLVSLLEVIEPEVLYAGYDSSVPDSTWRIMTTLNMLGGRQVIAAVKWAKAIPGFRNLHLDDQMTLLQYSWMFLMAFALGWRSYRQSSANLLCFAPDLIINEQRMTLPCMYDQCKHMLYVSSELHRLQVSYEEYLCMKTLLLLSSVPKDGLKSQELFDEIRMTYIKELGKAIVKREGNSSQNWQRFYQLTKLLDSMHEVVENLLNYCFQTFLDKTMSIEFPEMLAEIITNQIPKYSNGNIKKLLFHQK
How it was run: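 Agonist-mode qHTS in HeLa cells stably expressing a glucocorticoid-response-element beta-lactamase reporter. Fluorescence intensity read with FRET substrate (2 h, room temperature) after 18 h compound treatment at 37 C.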

[20] = target: Glucocorticoid receptor (Homo sapiens) (UniProt P04150); test: qHTS assay to identify small molecule antagonists of the glucocorticoid receptor (GR) signaling pathway (AID 720692; active = well fitted inhibition curve with a large enough effect in the signal ratio in the repeat runs, not every such curve was filed as active; the % refers to the signal ratio; note: potency is the fitted concentration of half-maximal effect)
How it was run: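 Inhibition of dexamethasone-driven (5 nM final) beta-lactamase expression was measured in GRE-reporter HeLa cells over 18 h at 37C. Fluorescence was read after 2 h with the B/G FRET substrate at room temperature.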

Measured: Potency

Cc1cc(=O)[nH]o1
inactive: all assays above

O=NN1CCCCCC1
not listed: [10] | [20]
inactive: all other assays above

Brc1ccccc1
not listed: [6]
inactive: all other assays above

CCCCCCC#N
not listed: [12] | [19] | [20]
inactive: all other assays above

C=CCC1([C@H](C)CCC)C(=O)NC(=O)NC1=O
not listed: [10]
inactive: all other assays above

CCBr
not listed: [6] | [20]
inactive: all other assays above

O=NN1CCNCC1
not listed: [6] | [12] | [20]
inactive: all other assays above

O=[N+]([O-])c1ccccc1CCl
inactive: all assays above

COC1=CC(=O)O[C@@H](CCc2ccccc2)C1
inactive: all assays above

ClC=C(Cl)Cl
not listed: [6] | [19] | [20]
inactive: all other assays above

c1ccc(C2CC2)c(OCC2=NCCN2)c1
not listed: [6]
inactive: all other assays above

CN1C(=O)NC(=O)C(C)(C2=CCCCC2)C1=O (stereo not given)
not listed: [6]
inactive: all other assays above

N#Cc1ccc(Cl)cc1
not listed: [6]
inactive: all other assays above

Cc1ccc(N)cc1C
not listed: [6] | [19] | [20]
inactive: all other assays above

II
active: [6] 19.3 µM
not listed: [18]
inactive: all other assays above

NNC(=O)c1cccnc1
not listed: [6] | [12] | [20]
inactive: all other assays above

COc1cc(Cl)c(OC)cc1Cl
not listed: [6] | [18]
inactive: all other assays above

C=CC(C)=O
not listed: [20]
inactive: all other assays above

Cc1ccc2ccccc2c1
not listed: [12] | [18] | [19] | [20]
inactive: all other assays above

CNC(C)Cc1ccccc1OC (stereo not given)
not listed: [19]
inactive: all other assays above

COC(=O)c1cncn1C(C)c1ccccc1 (stereo not given)
not listed: [6] | [19] | [20]
inactive: all other assays above

CCCCCCCCCC(=O)O[C@H]1CC[C@H]2[C@@H]3CCC4=CC(=O)CC[C@@H]4[C@H]3CC[C@]12C
active: [20] 9.52 µM
not listed: [7] | [18] | [19]
inactive: all other assays above

Brc1ccc(Oc2ccccc2)cc1
not listed: [18]
inactive: all other assays above

CCOP(=O)(OCC)SCCSCC
not listed: [12] | [19] | [20]
inactive: all other assays above

CC(=O)CCC(C)=O
not listed: [6] | [12]
inactive: all other assays above

CC(Cl)C(C)Cl (stereo not given)
not listed: [6]
inactive: all other assays above

C=CCOC(C)=O
not listed: [6] | [12] | [20]
inactive: all other assays above

CCN(C)N=O
active: [6] 1.9 µM
not listed: [12] | [19] | [20]
inactive: all other assays above

CCOC(=O)CBr
not listed: [6] | [10] | [20]
inactive: all other assays above

Nc1nc(N)nc(N)n1
inactive: all assays above

CCOc1ccc(C(C)(C)COCc2cccc(Oc3ccccc3)c2)cc1
not listed: [6] | [12]
inactive: all other assays above

Nc1ccc(N=Nc2ccc(-c3ccc(N=Nc4c(S(=O)(=O)O)cc5cc(S(=O)(=O)O)c(N=Nc6ccccc6)c(O)c5c4N)cc3)cc2)c(N)c1
active: [6] 6.24 µM
not listed: [7] | [10] | [20]
inactive: all other assays above
